Test results reported in PubChem BioAssay.
Where “and” joins values, the source holds several entries; their conditions need not be identical. Equal entries are not always repeated. Records with an inconclusive call do not appear. Where a structure was tested more than once in an assay, its records may differ in their call. Calls of active or inactive are those of the source.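 How the source made its calls, unless noted: active means normalized viability below 100% at a tested concentration; inactive means the rest.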

What was measured:
[1] = viability loss in pontine glioma line – cell-based, SU-DIPG-XXV, MIPE5.0, CellTiter-Glo, qHTS, dose response (AID 1347065; cut-off not given, nearly all actives have AC50 up to about 26 µM;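 further: cells exposed to compound for 48 hours before ATP readout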); details: CellTiter-Glo ATP luminescence
[2] = SU-DIPG-VI glioma cell viability, MIPE4.0 library, CellTiter-Glo luminescence, qHTS (AID 1347066; cut-off not given, nearly all actives have AC50 up to about 30 µM;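 further: cells exposed to compound for 48 hours before readout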); details: CellTiter-Glo ATP luminescence
[3] = JHH-DIPG-1 glioma cell viability, MIPE5.0 library, CellTiter-Glo luminescence, qHTS (AID 1347067; cut-off not given, nearly all actives have AC50 up to about 26 µM;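 further: cells exposed to compound for 48 hours before readout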); details: JHH-DIPG-1 glioma viability, CellTiter-Glo ATP luminescence
[4] = SU-DIPG-XXV glioma cell viability, MIPE5.0 library, qHTS (AID 1347068; cut-off not given, nearly all actives have IC50 up to about 30 µM)
[5] = modifiers of HSF1 nuclear foci, imaging, Selleck Cancer Library (AID 1347162; in the data active means plate-normalised HSF1 focus index below about 0.46); details: human cells, at 10 µM; SSMD: measured here: HSF1 foci SSMD mean; cell count: measured here: cell number; plate-normalised HSF1 focus index: stronger effect = lower value
[6] = survival rescue of mitochondrial mutant cells in low glucose, primary screen, MELAS cybrids, Rieske KO mouse fibroblasts, CellTiter-Glo (AID 1508586;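 active means mean z-score across replicates of 1.96 or higher in either the MELAS or the Rieske mutant cell line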;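 further: z relative to plate mean and SD of compound and empty wells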)
[7] = ovarian cancer cell viability with rucaparib, profiling panel, oncology-focused library, rucaparib conditional (AID 1508598); details: patient-derived ovarian cancer cells, CellTiter-Glo viability, 144 h, stronger effect = lower value
[8] = target: NAD(+) hydrolase SARM1 (Homo sapiens) (UniProt Q6SZW1); assay: SARM1 TIR NADase inhibitors, cell lysate, NAD-Glo luminescence (AID 1508614;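 active means compound whose remaining NAD level is above about 45 nM, limit read from the data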); details: SAM-TIR HEK293T lysate NADase, at 1 µM, stronger effect = higher value
[9] = viability rescue of complex I mutant cybrids, primary screen, cell-based, galactose medium, ATP luminescence (AID 1645843;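 active means z-score of at least 1.8 in each of two replicates, scored against plate mean and spread of sample wells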;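 further: positive z means more ATP and so rescue of galactose-driven cybrid death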); details: complex I mutant cybrid cells, 72 h, stronger effect = higher value
[10] = phospholipid biosynthesis inhibitors in animal cells, primary screen, cell-based, LOPAC library, screen 4 (AID 1347384; call rule not given here); details: phospholipid biosynthesis inhibition screen, at 10 µM
[11] = target: Mitogen-activated protein kinase 7 (Homo sapiens) (UniProt Q13164); assay: ERK5 transactivation activators in reporter cells, primary screen, cell-based, HTS (AID 1508626;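 active means luciferase signal above three times the same-plate solvent-only control wells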;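 further: luciferase driven by Gal4-ERK5 fusion binding five Gal4 sites before minimal TATA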); details: HeLa Gal4-ERK5 transactivation, 18 h, at 5 µM, stronger effect = higher value
[12] = MELAS cybrid survival, CellTiter-Glo 48 h, stronger effect = higher value
[13] = Rieske KO mouse fibroblast survival, CellTiter-Glo 72 h

Chain of Mitogen-activated protein kinase 7 (Homo sapiens) (Q13164 whole entry, looked up, the tested form may be a part): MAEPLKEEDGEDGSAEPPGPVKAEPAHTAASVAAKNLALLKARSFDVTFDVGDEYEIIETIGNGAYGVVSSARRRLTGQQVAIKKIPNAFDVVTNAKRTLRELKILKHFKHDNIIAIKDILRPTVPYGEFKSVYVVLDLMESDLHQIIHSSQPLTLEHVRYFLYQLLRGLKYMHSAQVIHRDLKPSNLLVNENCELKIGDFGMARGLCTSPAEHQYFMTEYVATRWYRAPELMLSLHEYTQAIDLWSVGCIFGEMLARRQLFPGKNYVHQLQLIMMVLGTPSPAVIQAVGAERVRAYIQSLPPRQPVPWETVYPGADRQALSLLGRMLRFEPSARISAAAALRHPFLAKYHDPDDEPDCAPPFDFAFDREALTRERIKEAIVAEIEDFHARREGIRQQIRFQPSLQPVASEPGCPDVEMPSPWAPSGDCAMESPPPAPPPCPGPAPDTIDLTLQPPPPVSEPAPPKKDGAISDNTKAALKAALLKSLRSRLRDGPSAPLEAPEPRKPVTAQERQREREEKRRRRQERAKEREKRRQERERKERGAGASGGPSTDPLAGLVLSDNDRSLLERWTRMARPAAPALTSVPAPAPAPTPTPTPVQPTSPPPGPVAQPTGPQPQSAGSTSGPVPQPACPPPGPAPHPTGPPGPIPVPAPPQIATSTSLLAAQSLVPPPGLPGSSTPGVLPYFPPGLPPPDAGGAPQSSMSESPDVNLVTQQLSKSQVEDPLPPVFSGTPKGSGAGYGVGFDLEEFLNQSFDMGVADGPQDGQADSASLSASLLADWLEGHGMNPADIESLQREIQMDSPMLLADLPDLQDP
Chain of NAD(+) hydrolase SARM1 (Homo sapiens) (Q6SZW1 whole entry, looked up): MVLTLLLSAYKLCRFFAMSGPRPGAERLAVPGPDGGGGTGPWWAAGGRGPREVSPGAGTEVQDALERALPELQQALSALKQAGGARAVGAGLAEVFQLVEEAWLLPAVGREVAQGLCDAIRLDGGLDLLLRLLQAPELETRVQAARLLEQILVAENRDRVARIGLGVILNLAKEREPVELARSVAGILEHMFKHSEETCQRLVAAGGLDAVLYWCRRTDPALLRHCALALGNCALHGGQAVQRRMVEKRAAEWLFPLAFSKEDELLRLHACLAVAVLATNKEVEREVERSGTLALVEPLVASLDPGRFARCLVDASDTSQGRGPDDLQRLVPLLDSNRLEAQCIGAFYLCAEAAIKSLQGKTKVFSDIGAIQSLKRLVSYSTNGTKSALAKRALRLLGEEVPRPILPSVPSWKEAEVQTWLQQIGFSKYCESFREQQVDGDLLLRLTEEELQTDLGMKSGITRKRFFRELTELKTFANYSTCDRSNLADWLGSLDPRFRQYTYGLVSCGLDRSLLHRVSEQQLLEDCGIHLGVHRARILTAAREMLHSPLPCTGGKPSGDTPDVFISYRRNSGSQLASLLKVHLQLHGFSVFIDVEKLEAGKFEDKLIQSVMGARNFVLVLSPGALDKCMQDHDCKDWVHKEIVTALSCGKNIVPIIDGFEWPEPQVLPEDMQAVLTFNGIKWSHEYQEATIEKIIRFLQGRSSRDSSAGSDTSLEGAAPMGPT

N#Cc1ccc(C(c2ccc(C#N)cc2)n2cncn2)cc1
outcome [1]: inactive | outcome [2]: inactive | outcome [3]: inactive | outcome [4]: inactive | SSMD [5]: 2 | cell count [5]: 6610 | plate-normalised HSF1 focus index [5]: 1.1 (inactive) | z-score [6, 12]: -0.0811 (inactive) and 0.894 (inactive) and -0.0703 (inactive) | z-score [6, 13]: -0.000166 and 0.656 and -0.338 | viability ([7]; at 0.000305 µM, OCI-C5x cells, with rucaparib 10 µM, 100% = cells with rucaparib alone): 117% (inactive) | viability ([7]; at 0.000305 µM, OCI-C5x cells, without rucaparib): 101% (inactive) | viability ([7]; at 0.000305 µM, OCI-P5x cells, with rucaparib 20 µM, 100% = cells with rucaparib alone): 94% (active) | viability ([7]; at 0.000305 µM, OCI-P5x cells, without rucaparib): 91% (active) | viability ([7]; at 0.00122 µM, OCI-C5x cells, with rucaparib 10 µM, 100% = cells with rucaparib alone): 116% (inactive) | viability ([7]; at 0.00122 µM, OCI-C5x cells, without rucaparib): 113% (inactive) | viability ([7]; at 0.00122 µM, OCI-P5x cells, with rucaparib 20 µM, 100% = cells with rucaparib alone): 104% (inactive) | viability ([7]; at 0.00122 µM, OCI-P5x cells, without rucaparib): 94.3% (active) | viability ([7]; at 0.00488 µM, OCI-C5x cells, with rucaparib 10 µM, 100% = cells with rucaparib alone): 114% (inactive) | viability ([7]; at 0.00488 µM, OCI-C5x cells, without rucaparib): 107% (inactive) | viability ([7]; at 0.00488 µM, OCI-P5x cells, with rucaparib 20 µM, 100% = cells with rucaparib alone): 104% (inactive) | viability ([7]; at 0.00488 µM, OCI-P5x cells, without rucaparib): 97.8% (active) | viability ([7]; at 0.0195 µM, OCI-C5x cells, with rucaparib 10 µM, 100% = cells with rucaparib alone): 117% (inactive) | viability ([7]; at 0.0195 µM, OCI-C5x cells, without rucaparib): 112% (inactive) | viability ([7]; at 0.0195 µM, OCI-P5x cells, with rucaparib 20 µM, 100% = cells with rucaparib alone): 109% (inactive) | viability ([7]; at 0.0195 µM, OCI-P5x cells, without rucaparib): 106% (inactive) | viability ([7]; at 0.0781 µM, OCI-C5x cells, with rucaparib 10 µM, 100% = cells with rucaparib alone): 123% (inactive) | viability ([7]; at 0.0781 µM, OCI-C5x cells, without rucaparib): 102% (inactive) | viability ([7]; at 0.0781 µM, OCI-P5x cells, with rucaparib 20 µM, 100% = cells with rucaparib alone): 106% (inactive) | viability ([7]; at 0.0781 µM, OCI-P5x cells, without rucaparib): 105% (inactive) | viability ([7]; at 0.313 µM, OCI-C5x cells, with rucaparib 10 µM, 100% = cells with rucaparib alone): 117% (inactive) | viability ([7]; at 0.313 µM, OCI-C5x cells, without rucaparib): 106% (inactive) | viability ([7]; at 0.313 µM, OCI-P5x cells, with rucaparib 20 µM, 100% = cells with rucaparib alone): 104% (inactive) | viability ([7]; at 0.313 µM, OCI-P5x cells, without rucaparib): 108% (inactive) | viability ([7]; at 1.25 µM, OCI-C5x cells, with rucaparib 10 µM, 100% = cells with rucaparib alone): 107% (inactive) | viability ([7]; at 1.25 µM, OCI-C5x cells, without rucaparib): 104% (inactive) | viability ([7]; at 1.25 µM, OCI-P5x cells, with rucaparib 20 µM, 100% = cells with rucaparib alone): 108% (inactive) | viability ([7]; at 1.25 µM, OCI-P5x cells, without rucaparib): 107% (inactive) | viability ([7]; at 5 µM, OCI-C5x cells, with rucaparib 10 µM, 100% = cells with rucaparib alone): 113% (inactive) | viability ([7]; at 5 µM, OCI-C5x cells, without rucaparib): 128% (inactive) | viability ([7]; at 5 µM, OCI-P5x cells, with rucaparib 20 µM, 100% = cells with rucaparib alone): 112% (inactive) | viability ([7]; at 5 µM, OCI-P5x cells, without rucaparib): 104% (inactive) | remaining NAD [8]: 10 nM (inactive) | z-score [9]: 0.515 (inactive) and 0.315 (inactive)

CC1(C)NC(=O)N(c2ccc([N+](=O)[O-])c(C(F)(F)F)c2)C1=O
outcome [1]: inactive | outcome [2]: inactive | outcome [3]: inactive | outcome [4]: inactive | outcome [10]: inactive | z-score [6, 12]: 1.34 (inactive) | z-score [6, 13]: -0.252 | remaining NAD [8]: 10 nM (inactive) | luciferase signal [11]: 100 AU (inactive) | z-score [9]: -0.59 (inactive) and -0.55 (inactive)

CCC1=C(C)CN(C(=O)NCCc2ccc(S(=O)(=O)NC(=O)NC3CCC(C)CC3)cc2)C1=O (stereo not given)
outcome [1]: inactive | outcome [2]: inactive | outcome [3]: inactive | outcome [4]: inactive | z-score [6, 12]: -0.439 (inactive) and 0.644 (inactive) and 0.245 | z-score [6, 13]: 0.486 and 0.124 and 2.28 | remaining NAD [8]: 10 nM (inactive) | z-score [9]: 2.29 (active) and 6.57 (active) and 1.99 (inactive)

Cc1cc(C(C)(C)C)cc(C)c1CC1=NCCN1
outcome [1]: inactive | outcome [2]: inactive | outcome [3]: inactive | outcome [4]: inactive | outcome [10]: inactive | z-score [6, 12]: 0.304 (inactive) and -0.439 (inactive) and 0.446 (inactive) | z-score [6, 13]: 0.616 and -0.336 and 0.511 | remaining NAD [8]: 10 nM (inactive) | luciferase signal [11]: 44 AU (inactive) | z-score [9]: -0.37 (inactive) and 0.085 (inactive)

CCOC(=O)c1ncn2c1CN(C)C(=O)c1cc(F)ccc1-2
outcome [1]: inactive | outcome [2]: inactive | outcome [3]: inactive | outcome [4]: inactive | outcome [10]: inactive | z-score [6, 12]: 0.109 (inactive) and 0.0778 (inactive) | z-score [6, 13]: 0.977 and -0.775 | remaining NAD [8]: 10 nM (inactive) | luciferase signal [11]: 60 AU (inactive)
